# Measured values from PubChem BioAssay (NCATS).
# Several values for one entry are separate records, joined by “and”; a condition that tells them apart may be missing. Identical values can stand only once. Records with an inconclusive call do not appear. Where a call stands in place of a potency, no number is given. A structure can be active in one record and inactive in another. Activity calls are given as the source filed them. Calls follow the shape of the dose curve; as a rule, active = well fitted curve in the direction sought with a large enough effect; inconclusive = small, poorly fitted or top-dose-only effect, or another doubt; inactive = no such curve, though single readings can be large; an effect the other way counts as inactive or inconclusive. Where a SMILES comes first, the peptide text is derived from it. [ ]: non-standard residue; d: D form. The star is where a group is joined. Sta = CC(C)C[C@H](N)[C@@H](O)CC(=O)O; Isovaleryl = CC(C)CC(=O)*
# Assays:
# [1] = target: Cytochrome P450 3A7 (Homo sapiens) (UniProt P24462); assay: Cytochrome P450 family 3 subfamily A member 7 (CYP3A7) small molecule antagonists: luciferase biochemical qHTS assay (AID 1963596); also: nearly all actives have a fitted effect of over 40% in size
# Cytochrome P450 3A7 (Homo sapiens), sequence (P24462 whole entry, looked up): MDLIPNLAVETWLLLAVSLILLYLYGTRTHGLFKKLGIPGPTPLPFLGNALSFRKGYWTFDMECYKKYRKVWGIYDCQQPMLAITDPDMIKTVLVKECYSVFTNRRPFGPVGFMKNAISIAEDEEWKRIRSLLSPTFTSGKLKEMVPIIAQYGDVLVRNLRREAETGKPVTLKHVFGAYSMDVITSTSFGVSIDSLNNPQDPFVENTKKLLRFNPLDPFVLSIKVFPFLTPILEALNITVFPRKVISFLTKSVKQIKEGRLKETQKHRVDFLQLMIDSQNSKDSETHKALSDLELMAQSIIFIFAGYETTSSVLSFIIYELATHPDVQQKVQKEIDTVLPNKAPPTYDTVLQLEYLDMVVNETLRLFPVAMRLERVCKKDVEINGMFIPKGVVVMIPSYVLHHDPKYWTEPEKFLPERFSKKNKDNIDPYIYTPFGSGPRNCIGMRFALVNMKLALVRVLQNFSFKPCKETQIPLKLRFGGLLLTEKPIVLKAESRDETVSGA
# In short: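 Enzyme-substrate mix + cpd (DMSO), 10 min RT; + NADPH regen system, 1 h RT; + luciferin detection reagent, 20 min RT; luminescence read. Proluciferin substrate, P450-Glo format, 1536-well qHTS.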
# [2] = Viability qHTS for spleen associated tyrosine kinase inhibitor (SYKi) naive MV4-11 cells (AID 1963823); also: nearly all actives have a fitted effect of over 40% in size; also: potency is read from the fitted curve at half-maximal effect
# In short: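 SYKi-naive MV4-11 AML cells, 500 per well, were exposed to library compounds for 72 hr at 37 C, 5% CO2. Viability was then read by CellTiter-Glo luminescence after 10 min at room temperature.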
# [3] = Viability qHTS for spleen associated tyrosine kinase inhibitor (SYKi) drug resistant MV4-11 cells (AID 1963824); also: nearly all actives have a fitted effect of over 35% in size; also: potency is read from the fitted curve at half-maximal effect
# In short: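 SYK inhibitor-resistant MV4-11 AML cells, 500 per well, added to predispensed compounds and incubated 72 hr at 37 C, 5% CO2. Viability measured by CellTiter-Glo luminescence after 10 min at room temperature.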
# [4] = Quantitative highthroughput screen to assess conditional lethalithy of NOMO1 cells grown in RPMI1640 with untreated serum (RPMI+s) (AID 1963876); also: nearly all actives have a fitted effect of over 35% in size; also: potency is read from the fitted curve at half-maximal effect
# In short: (§1)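 Each medium arm—HPLM with 10% dialyzed FBS, or RPMI1640 with 5 mM glucose and 10% untreated or dialyzed FBS—was screened against an 11-point, 3-fold compound titration for 48 h at 37 °C, with CellTiter-Glo luminescence as endpoint.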
# [5] = Quantitative highthroughput screen to assess conditional lethalithy of NOMO1 cells grown in RPMI1640 with dialyzed fetal bovine serum (RPMI+ds) (AID 1963877); also: nearly all actives have a fitted effect of over 30% in size; also: potency is read from the fitted curve at half-maximal effect; as to Viability: series mostly up to about 46 µM
# In short: as §1
# [6] = Quantitative highthroughput screen to assess conditional lethalithy of P12 Ichikawa cells grown in Human Plasma-Like Medium with dialyzed fetal bovine serum (HPLM+ds) (AID 1963879); details: Potency: viability; also: nearly all actives have a fitted effect of over 35% in size; also: potency is read from the fitted curve at half-maximal effect; as to Viability: series mostly up to about 46 µM
# In short: as §1
# [7] = Quantitative highthroughput screen to assess conditional lethalithy of P12 Ichikawa cells grown in RPMI1640 with dialyzed fetal bovine serum (RPMI+ds) (AID 1963880); details: Potency: P12-Ichikawa viability; also: nearly all actives have a fitted effect of over 35% in size; also: potency is read from the fitted curve at half-maximal effect
# In short: as §1
# [8] = Quantitative highthroughput screen to assess conditional lethalithy of P12 Ichikawa cells grown in RPMI1640 with untreated serum (RPMI+s) (AID 1963881); details: Potency: viability; also: nearly all actives have a fitted effect of over 35% in size; also: potency is read from the fitted curve at half-maximal effect; as to Viability: series mostly up to about 46 µM
# In short: as §1
# [9] = Quantitative highthroughput screen to assess conditional lethalithy of SEM cells grown in RPMI1640 with unreated serum (RPMI+s) (AID 1963883); also: nearly all actives have a fitted effect of over 35% in size; also: potency is read from the fitted curve at half-maximal effect
# In short: as §1
# [10] = Cellular viability qHTS for adrenocortical cancer (ACC) cell line SW-13 (AID 1963989); details: SW-13 ACC cells viability, CellTiter-Glo, 48 h; activity (max response): stronger effect = lower value; also: nearly all actives have a fitted effect of over 65% in size; also: potency is read from the fitted curve at half-maximal effect;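 as to activity (max response): cells grown in serum-free medium with ITS supplement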
# In short: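 Viability was read as CellTiter-Glo luminescence after 48 h compound treatment (up to 46 uM final) of SW-13 cells grown serum-free; titration curves were fit with a four-parameter logistic model to give IC50 and efficacy.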
# [11] = Cellular viability qHTS for adrenocortical cancer (ACC) cell line NCI-H295R (AID 1963990); also: nearly all actives have a fitted effect of over 60% in size; also: potency is read from the fitted curve at half-maximal effect
# In short: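 CellTiter-Glo ATP luminescence, read 48 h after compound addition, measured viability of NCI-H295R adrenocortical cells grown serum-free with ITS. Final concentrations spanned up to 46 uM. Data normalized to DMSO and doxorubicin, fitted for IC50 and maximal response.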
# [12] = Quantitative highthroughput screen to assess conditional lethalithy of NOMO1 cells grown in Human Plasma-Like Medium with dialyzed fetal bovine serum (HPLM+ds) (AID 1963878); also: nearly all actives have a fitted effect of over 35% in size; also: potency is read from the fitted curve at half-maximal effect
# In short: as §1
# [13] = Quantitative highthroughput screen to assess conditional lethalithy of SEM cells grown in Human Plasma-Like Medium with dialyzed fetal bovine serum (HPLM+ds) (AID 1963882); also: nearly all actives have a fitted effect of over 35% in size; also: potency is read from the fitted curve at half-maximal effect; as to Viability: series mostly up to about 46 µM
# In short: as §1
# [14] = Quantitative highthroughput screen to assess conditional lethalithy of SEM cells grown in RPMI1640 with dialyzed fetal bovine serum (RPMI+ds) (AID 1963884); also: nearly all actives have a fitted effect of over 35% in size; also: potency is read from the fitted curve at half-maximal effect; as to Viability: series mostly up to about 46 µM
# In short: as §1
Compound,Potency [1],Potency [2],Potency [3],Potency [4],Potency [5],Potency [6],Potency [7],Potency [8],Potency [9],activity (max response) [10],Potency [11],Potency [12],Potency [13],Potency [14],Potency [10]
CC(C)CC(=O)N[C@H](C(=O)N[C@H](C(=O)N[C@@H](CC(C)C)[C@@H](O)CC(=O)N[C@@H](C)C(=O)N[C@@H](CC(C)C)[C@@H](O)CC(=O)O)C(C)C)C(C)C (Isovaleryl-VV[Sta]A[Sta]-OH),inactive,inactive,inactive,inactive,inactive,inactive,inactive,inactive,26.4 µM (active),4.2% (inactive) and -6.21% (inactive),inactive,,,,
COc1ccc2c(OCc3nnc4ccc(-c5ccccc5)nn34)ccnc2c1,inactive,inactive,inactive,inactive,inactive,,inactive,inactive,11.8 µM (active),-4.03% (inactive),,inactive,,,
CNNCc1ccc(C(=O)NC(C)C)cc1,inactive,inactive,inactive,inactive,inactive,inactive,,,,0.571% (inactive) and -4.58% (inactive),,,,,
CC(=O)N(O)CCCCCNC(=O)CCC(=O)N(O)CCCCCNC(=O)CCC(=O)N(O)CCCCCN,inactive,6.61 µM (active),5.9 µM (active),0.0186 µM (active),0.0831 µM (active),0.0047 µM (active),0.0741 µM (active),0.0588 µM (active),,,inactive,,,,
COc1ccc(C2(C#N)CCC(C(=O)O)CC2)cc1OC1CCCC1 (stereo not drawn),inactive,inactive,inactive,inactive,inactive,inactive,,inactive,inactive,2.89% (inactive),inactive,inactive,inactive,inactive,
Cc1nnc(C(=O)NC(C)(C)c2nc(C(=O)NCc3ccc(F)cc3)c(O)c(=O)n2C)o1,inactive,inactive,inactive,inactive,,inactive,inactive,inactive,inactive,8% (inactive) and 11.5% (inactive),,inactive,inactive,inactive,
COC[C@H](NC(=O)c1cnc(C)s1)C(=O)N[C@@H](COC)C(=O)N[C@@H](Cc1ccccc1)C(=O)[C@@]1(C)CO1,inactive,0.0661 µM (active),0.0833 µM (active),0.469 µM (active),0.469 µM (active),0.235 µM (active),0.235 µM (active),,0.0833 µM (active),,0.282 µM (active),0.332 µM (active),0.0935 µM (active),,0.316 µM (active)
O=C(O)CSCC(=O)NC1CCSC1=O (stereo not drawn),inactive,inactive,inactive,inactive,inactive,,inactive,inactive,inactive,,inactive,inactive,inactive,inactive,
c1ccc([C@H]2CN3CCSC3=N2)cc1,inactive,inactive,inactive,inactive,inactive,inactive,inactive,inactive,,-16.6% (inactive) and 4.55% (inactive),inactive,,inactive,inactive,
CC(=O)c1cnc2ccc(-c3cc(Cl)c(O)c(Cl)c3)nc2c1NC1CCC(CN(C)C)CC1 (stereo not drawn),inactive,4.7 nM (active) and 0.8 nM (active),11.9 nM (active) and 2.9 nM (active),0.132 µM (active),0.132 µM (active),,0.132 µM (active),0.148 µM (active),0.0741 µM (active),,0.212 µM (active),0.066 µM (active),,0.0588 µM (active),0.0751 µM (active)
O=c1[nH]c(-c2ccc(C(F)(F)F)cc2)nc2c1CSCC2,inactive,2.35 µM (active),inactive,inactive,,inactive,inactive,inactive,inactive,-10.8% (inactive),inactive,inactive,inactive,inactive,
COc1cc2c(Nc3ccc(Br)cc3F)ncnc2cc1OCC1CCN(C)CC1,inactive,inactive and 820 nM (active),inactive and 731 nM (active) and 2.95 µM (active),inactive,,inactive,inactive,inactive,,-8.28% (inactive),inactive and 25.1 µM (active),,,,17.8 µM (active)
